The campaign covered roughly 5,500 compounds. About 2,000 (36%) were called active. Another 18% or so got no clear call; they are omitted. Rule as the data show it: active = normalized growth mostly below about 0.91 (no sharp cut-off); inconclusive = no clear call, values can overlap the other calls; inactive = mostly above about 0.92. Some of the results follow.
Experiment: chemical genetic growth profiling, strain panel (AID 1159580);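 also: tested at 20 µM; growth read once vehicle control cultures reached saturation at 30 °C; 1 = growth at the plate median or of vehicle wells; lower values mean less growth of the strain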
Conditions: growth OD

Measured: normalized growth

C=CCSCC1Nc2cc(Cl)c(S(N)(=O)=O)cc2S(=O)(=O)N1 (configuration not stated)
inactive: S. cerevisiae deletion strains, locus YJR075W, strain HOC1, active compounds read low 1.01 | S. cerevisiae deletion strains, locus YKL009W, strain mrt4, active compounds read low 1.02 | S. cerevisiae deletion strains, locus YKL068W, active compounds read low 1.02 | S. cerevisiae deletion strains, locus YKL085W, strain MDH1 (second series), active compounds read low 1 | S. cerevisiae deletion strains, locus YKL085W, strain MDH1, active compounds read low 1 | S. cerevisiae deletion strains, locus YKL160W, strain elf1, active compounds read low 0.994 | S. cerevisiae deletion strains, locus YKL190W, strain CNB1, active compounds read low 1.01 | S. cerevisiae deletion strains, locus YKR001C, strain vps1, active compounds read low 1.02 | S. cerevisiae deletion strains, locus YKR026C, strain gcn3, active compounds read low 1 | S. cerevisiae deletion strains, locus YKR091W, strain srl3, active compounds read low 1 | S. cerevisiae deletion strains, locus YLL001W, strain dnm1, active compounds read low 0.997 | S. cerevisiae deletion strains, locus YLL026W, active compounds read low 0.998 | S. cerevisiae deletion strains, locus YLL041C, strain sdh2, active compounds read low 1 | S. cerevisiae deletion strains, locus YLR027C, strain aat2, active compounds read low 0.996 | S. cerevisiae deletion strains, locus YLR039C, strain RIC1, active compounds read low 1.02 | S. cerevisiae deletion strains, locus YLR058C, strain SHM2, active compounds read low 1.01 | S. cerevisiae deletion strains, locus YLR102C, strain apc9, active compounds read low 1.04 | S. cerevisiae deletion strains, locus YLR113W, strain HOG1, active compounds read low 1.06 | S. cerevisiae deletion strains, locus YLR221C, strain rsa3, active compounds read low 0.988 | S. cerevisiae deletion strains, locus YLR258W, strain gsy2, active compounds read low 0.998 | S. cerevisiae deletion strains, locus YLR262C, strain YPT6 (second series), active compounds read low 0.989 | S. cerevisiae deletion strains, locus YLR262C, strain YPT6, active compounds read low 1.04 | S. cerevisiae deletion strains, locus YLR268W, strain sec22, active compounds read low 1.02 | S. cerevisiae deletion strains, locus YLR320W, strain mms22, active compounds read low 0.985 | S. cerevisiae deletion strains, locus YLR330W, strain CHS5, active compounds read low 1.01 | S. cerevisiae deletion strains, locus YLR342W, strain FKS1 (second series), active compounds read low 0.996 | S. cerevisiae deletion strains, locus YLR342W, strain FKS1, active compounds read low 1.01 | S. cerevisiae deletion strains, locus YLR357W, strain rsc2, active compounds read low 0.991 | S. cerevisiae deletion strains, locus YLR370C, strain arc18, active compounds read low 1 | S. cerevisiae deletion strains, locus YLR371W, strain rom2, active compounds read low 1.02 | S. cerevisiae deletion strains, locus YLR384C, strain iki3, active compounds read low 1 | S. cerevisiae deletion strains, locus YLR418C, strain cdc73, active compounds read low 1.04 | S. cerevisiae deletion strains, locus YML016C, strain PPZ1, active compounds read low 1.01 | S. cerevisiae deletion strains, locus YML032C, strain rad52, active compounds read low 1.03 | S. cerevisiae deletion strains, locus YML120C, strain ndi1, active compounds read low 1 | S. cerevisiae deletion strains, locus YML124C, strain tub3, active compounds read low 1.02 | S. cerevisiae deletion strains, locus YMR058W, strain fet3, active compounds read low 0.998 | S. cerevisiae deletion strains, locus YMR078C, strain ctf18, active compounds read low 1.03 | S. cerevisiae deletion strains, locus YMR125W, strain sto1, active compounds read low 0.998 | S. cerevisiae deletion strains, locus YMR129W, active compounds read low 1 | S. cerevisiae deletion strains, locus YMR205C, strain PFK2, active compounds read low 0.995 | S. cerevisiae deletion strains, locus YMR223W, strain ubp8, active compounds read low 1.02 | S. cerevisiae deletion strains, locus YMR231W, strain pep5, active compounds read low 1 | S. cerevisiae deletion strains, locus YMR263W, strain SAP30, active compounds read low 1.02 | S. cerevisiae deletion strains, locus YMR307W, strain GAS1, active compounds read low 1.1 | S. cerevisiae deletion strains, locus YNL067W, strain RPL9B, active compounds read low 1.01 | S. cerevisiae deletion strains, locus YNL071W, strain lat1, active compounds read low 0.999 | S. cerevisiae deletion strains, locus YNL128W, strain TEP1, active compounds read low 1.01 | S. cerevisiae deletion strains, locus YNL153C, strain GIM3, active compounds read low 1.01 | S. cerevisiae deletion strains, locus YNL183C, strain NPR1, active compounds read low 0.977 | S. cerevisiae deletion strains, locus YNL209W, strain ssb2, active compounds read low 0.999 | S. cerevisiae deletion strains, locus YNL233W, strain BNI4, active compounds read low 0.998 | S. cerevisiae deletion strains, locus YNL248C, strain rpa49, active compounds read low 0.989 | S. cerevisiae deletion strains, locus YNL250W, strain rad50, active compounds read low 1.03 | S. cerevisiae deletion strains, locus YNL271C, strain bni1, active compounds read low 1.03 | S. cerevisiae deletion strains, locus YNL298W, strain CLA4, active compounds read low 1.04 | S. cerevisiae deletion strains, locus YNL307C, strain MCK1, active compounds read low 1.01 | S. cerevisiae deletion strains, locus YNL322C, strain KRE1 (second series), active compounds read low 0.995 | S. cerevisiae deletion strains, locus YNL322C, strain KRE1, active compounds read low 1.01 | S. cerevisiae deletion strains, locus YNR049C, strain mso1, active compounds read low 0.998 | S. cerevisiae deletion strains, locus YNR052C, strain pop2, active compounds read low 1.03 | S. cerevisiae deletion strains, locus YOL006C, strain TOP1, active compounds read low 1.03 | S. cerevisiae deletion strains, locus YOL012C, strain htz1 1.06 | S. cerevisiae deletion strains, locus YOL147C, strain pex11, active compounds read low 1.02 | S. cerevisiae deletion strains, locus YOR001W, strain rrp6, active compounds read low 0.977 | S. cerevisiae deletion strains, locus YOR061W, strain CKA2, active compounds read low 1.01 | S. cerevisiae deletion strains, locus YOR069W, strain VPS5, active compounds read low 1.01 | S. cerevisiae deletion strains, locus YOR070C, strain gyp1, active compounds read low 1 | S. cerevisiae deletion strains, locus YOR080W, strain dia2, active compounds read low 1 | S. cerevisiae deletion strains, locus YOR083W, strain WHI5, active compounds read low 0.999 | S. cerevisiae deletion strains, locus YOR106W, strain vam3, active compounds read low 0.985 | S. cerevisiae deletion strains, locus YOR136W, strain idh2, active compounds read low 1.03 | S. cerevisiae deletion strains, locus YOR144C, strain elg1, active compounds read low 1.02 | S. cerevisiae deletion strains, locus YOR184W, strain ser1, active compounds read low 1.03 | S. cerevisiae deletion strains, locus YOR231W, strain MKK1, active compounds read low 1.03 | S. cerevisiae deletion strains, locus YOR265W, strain rbl2, active compounds read low 1.03 | S. cerevisiae deletion strains, locus YOR270C, strain vph1, active compounds read low 0.974 | S. cerevisiae deletion strains, locus YOR290C, strain snf2, active compounds read low 0.987 | S. cerevisiae deletion strains, locus YOR316C, strain cot1, active compounds read low 1.03 | S. cerevisiae deletion strains, locus YPL051W, strain arl3, active compounds read low 1 | S. cerevisiae deletion strains, locus YPL055C, strain LGE1, active compounds read low 1.02 | S. cerevisiae deletion strains, locus YPL078C, strain atp4, active compounds read low 0.989 | S. cerevisiae deletion strains, locus YPL106C, strain sse1, active compounds read low 1.04 | S. cerevisiae deletion strains, locus YPL240C, strain hsp82, active compounds read low 1.01 | S. cerevisiae deletion strains, locus YPL241C, strain CIN2, active compounds read low 1.01 | S. cerevisiae deletion strains, locus YPL256C, strain CLN2, active compounds read low 1.07 | S. cerevisiae deletion strains, locus YPR119W, strain clb2, active compounds read low 1.02 | S. cerevisiae deletion strains, locus YPR141C, strain kar3, active compounds read low 1.03 | S. cerevisiae deletion strains, locus YPR163C, strain tif3, active compounds read low 1.02 | S. cerevisiae deletion strains, locus YPR167C, strain met16, active compounds read low 1.03 | S. cerevisiae deletion strains, strain wtn01, active compounds read low 1.02 | S. cerevisiae strains, strain wild type, active compounds read low 1.01

Source: PubChem BioAssay AID1159580 (chemical genetic matrix, 2015)
